These results are taken from the antibiotic and cytotoxicity screens of Wong et al. (2023).

Structures are written as SMILES. Among all 39,000 compounds or so, about 3,300 (8.5%) were called active. This excerpt belongs to a sample that is enriched for actives.

In the assay the test system is HepG2. The assay can be described thus: cytotoxicity call (relative viability < 0.9). The conditions noted are these: 10 µM.
Regarding `COc1ccc(S(=O)(=O)N(C)C[C@@H]2Oc3ccc(NC(=O)C4CC4)cc3C(=O)N([C@@H](C)CO)C[C@H]2C)cc1`, the cytotoxicity call was “inactive”. Consider `COCCOC(=O)N1C(=O)[C@@]2(c3cc(C#CC4=CCCCC4)ccc31)[C@H](C(=O)N1CCCCCCC1)[C@H]1C(=O)O[C@H](c3ccccc3)[C@H](c3ccccc3)N1[C@@H]2c1ccc(OCCO)cc1`, for which the cytotoxicity call was “inactive”.

For the molecule `C[C@@H]1CN([C@H](C)CO)C(=O)CCCn2nncc2CO[C@H]1CN(C)S(=O)(=O)c1cn(C)cn1`, the cytotoxicity call is “inactive”.

With `COc1ccc(S(=O)(=O)N(C)C[C@H]2Oc3ccc(N(C)C)cc3C(=O)N([C@@H](C)CO)C[C@H]2C)cc1`, the cytotoxicity call is “inactive”. Regarding `Cc1ccc(S(=O)(=O)N(C)C[C@@H]2Oc3ccc(NS(=O)(=O)c4c(C)noc4C)cc3CC(=O)N([C@@H](C)CO)C[C@H]2C)cc1`, the cytotoxicity call is “inactive”. Regarding `O=c1[nH]c(=O)n([C@H]2C[C@H](O)[C@@H](CO)O2)cc1F`, the cytotoxicity call was “inactive”. Regarding `C[C@H]1CN([C@@H](C)CO)C(=O)c2cc(NC(=O)CCCCCC(=O)Nc3ccccc3N)ccc2O[C@@H]1CN(C)Cc1ccccc1`, the cytotoxicity call was “active”. To `CCOC(=O)CSc1nc(=O)cn[nH]1` belongs “inactive”. On to `C[C@H]1CN([C@@H](C)CO)C(=O)c2cc(NS(=O)(=O)c3cn(C)cn3)ccc2O[C@@H]1CN(C)CC1CCCCC1`, for which the cytotoxicity call is “inactive”. Turning to `C[C@@H]1CCCCO[C@H](CN(C)C(=O)Nc2ccc(F)cc2)[C@@H](C)CN([C@H](C)CO)C(=O)c2cc(NC(=O)C3CCCCC3)ccc2O1`, the cytotoxicity call is “inactive”.

Regarding `Cc1noc(C)c1S(=O)(=O)N(C)C[C@H]1Oc2c(NC(=O)C3CCCCC3)cccc2C(=O)N([C@H](C)CO)C[C@H]1C`, the cytotoxicity call was “inactive”. For the molecule `C[C@H](CO)N1C[C@H](C)[C@@H](CN(C)C(=O)Nc2ccc(C(F)(F)F)cc2)OCCCC[C@H](C)Oc2ccc(NC(=O)Nc3ccccc3)cc2C1=O`, the cytotoxicity call is “inactive”.

In the case of `COc1ccc(NC(=O)Nc2ccc3c(c2)CC(=O)N([C@@H](C)CO)C[C@H](C)[C@H](CN(C)Cc2ccc(C(F)(F)F)cc2)O3)cc1`, the cytotoxicity call is “active”. On to `C[C@H](CO)N1C[C@H](C)[C@H](CN(C)Cc2ccccc2)Oc2ccc(NC(=O)Nc3cccc4ccccc34)cc2CC1=O`, for which the cytotoxicity call is “active”. To `CO[C@H](CN(C)C(=O)c1ccc2c(c1)OCO2)[C@H](C)CN([C@@H](C)CO)S(=O)(=O)c1ccc(C)cc1` belongs “inactive”. With `O=C(C[C@@H]1C[C@H]2c3cc(NC(=O)NC4CCCC4)ccc3O[C@H]2[C@@H](CO)O1)NCc1ccc(-c2ccccc2)cc1`, the cytotoxicity call is “inactive”. Turning to `C[C@@H]1CCCCO[C@@H](CN(C)Cc2ccc3c(c2)OCO3)[C@H](C)CN([C@@H](C)CO)C(=O)c2cc(NC(=O)c3ccccc3)ccc2O1`, the cytotoxicity call is “active”. With `CC(C)NC(=O)N(C)C[C@H]1Oc2ccc(NC(=O)Cc3ccccc3)cc2CC(=O)N([C@@H](C)CO)C[C@H]1C`, the cytotoxicity call was “inactive”.

On to `COc1ccc(S(=O)(=O)Nc2ccc3c(c2)C(=O)N([C@@H](C)CO)C[C@H](C)[C@H](CN(C)C(=O)Nc2ccc(C(F)(F)F)cc2)OCCCC[C@H](C)O3)cc1`, for which the cytotoxicity call is “inactive”. Regarding `Cc1ccc(CCSc2ccc(Cl)c(Cl)c2)cn1`, the cytotoxicity call was “active”.
